Measured values reported in PubChem BioAssay (Tox21).
Values without a mark were called inactive. Records with an inconclusive call do not appear. Entries that show only a call come without a potency. Active and inactive are the calls of the source. Calls come from the whole dose curve; as a rule, active = well fitted curve in the direction sought with a large enough effect in the repeat runs; inconclusive = weak or mixed curves; inactive = no such curve, though single readings can be large; an effect the other way counts as inactive or inconclusive.

How the values were obtained:
[1] = qHTS RealTime-Glo MT Cell Viability Assay in HepG2 cells - 40 hour (AID 1224870); note: nearly all actives have a fitted effect of over 50% in size
Summary of the method: (§1)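 HepG2 cells mixed with RealTime-Glo MT reagents (NanoLuc plus cell-permeant prosubstrate) were seeded at 600 cells/well, incubated 5 h at 37 C/5% CO2, then pinned with compounds in DMSO; nonlytic luminescence tracked viability during 40 h treatment.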

[2] = A CellTox Green Cytotoxicity Assay to monitor cytotoxicity in HEK293 cells - 40 hour (AID 1224871); note: nearly all actives have a fitted effect of over 45% in size
Summary of the method: (§2)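 Real-time, in one plate: 600 HEK293 cells/well with dead-cell DNA dye, pinned compound after 5 h, 37 C incubation over 40 h; viable cells give no appreciable fluorescence.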

[3] = qHTS RealTime-Glo MT Cell Viability Assay in HEK293 cells - 16 hour (AID 1224872); note: nearly all actives have a fitted effect of over 50% in size; note: potency is the fitted concentration of half-maximal effect
Summary of the method: (§3)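 HEK293 cells were seeded at 600 cells/well together with NanoLuc luciferase and cell-permeant prosubstrate, preincubated 5 h at 37 C/5% CO2, then given compound in DMSO by pintool. Luminescence from viable-cell prosubstrate reduction was read repeatedly over 40 h.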

[4] = qHTS RealTime-Glo MT Cell Viability Assay in HepG2 cells - 8 hour (AID 1224873); note: nearly all actives have a fitted effect of over 55% in size
Summary of the method: as §1

[5] = qHTS RealTime-Glo MT Cell Viability Assay in HEK293 cells - 40 hour (AID 1224874); settings: RealTime-Glo luminescence; max response: active compounds read low; note: nearly all actives have a fitted effect of over 50% in size; note: potency is the fitted concentration of half-maximal effect
Summary of the method: (§4)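 Kinetic, non-lysing viability readout. Seed HEK293 (600/well) with reagent, incubate 5 h at 37 C/5% CO2, pin 23 nL compound in DMSO, incubate at 37 C, read luminescence at 0, 8, 16, 24, 32, 40 h.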

[6] = A CellTox Green Cytotoxicity Assay to monitor cytotoxicity in HEK293 cells - 24 hour (AID 1224875); note: series mostly up to about 77 µM; nearly all actives have a fitted effect of over 45% in size
Summary of the method: as §2

[7] = qHTS RealTime-Glo MT Cell Viability Assay in HepG2 cells - 32 hour (AID 1224877); note: nearly all actives have a fitted effect of over 55% in size
Summary of the method: (§5)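 HepG2 cells were seeded at 600 cells/well together with NanoLuc luciferase and a cell-permeant prosubstrate, preincubated 5 h at 37 C/5% CO2, then pin-dosed with compounds in DMSO. Nonlytic luminescence from viable cells was read at each time point.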

[8] = A CellTox Green Cytotoxicity Assay to monitor cytotoxicity in HepG2 cells - 24 hour (AID 1224878); note: nearly all actives have a fitted effect of over 45% in size; note: potency is the fitted concentration of half-maximal effect
Summary of the method: (§6)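 Cytotoxicity was tracked as dead-cell DNA fluorescence in HepG2 cells treated with test compounds at 37 C; each time-point value comes from one kinetic series spanning 0, 8, 16, 24, 32 and 40 h.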

[9] = A CellTox Green Cytotoxicity Assay to monitor cytotoxicity in HepG2 cells - 40 hour (AID 1224879); note: nearly all actives have a fitted effect of over 40% in size; note: potency is the fitted concentration of half-maximal effect
Summary of the method: as §6

[10] = qHTS RealTime-Glo MT Cell Viability Assay in HEK293 cells - 0 hour (AID 1224880); note: top concentration of the series differs between compounds; nearly all actives have a fitted effect of over 45% in size
Summary of the method: as §4

[11] = A CellTox Green Cytotoxicity Assay to monitor cytotoxicity in HEK293 cells - 32 hour (AID 1224881); note: nearly all actives have a fitted effect of over 40% in size
Summary of the method: as §2

[12] = A CellTox Green Cytotoxicity Assay to monitor cytotoxicity in HepG2 cells - 32 hour (AID 1224883); note: nearly all actives have a fitted effect of over 50% in size; note: potency is the fitted concentration of half-maximal effect
Summary of the method: as §6

[13] = A CellTox Green Cytotoxicity Assay to monitor cytotoxicity in HEK293 cells - 8 hour (AID 1224884); note: nearly all actives have a fitted effect of over 35% in size
Summary of the method: as §2

[14] = qHTS RealTime-Glo MT Cell Viability Assay in HepG2 cells - 16 hour (AID 1224885); note: nearly all actives have a fitted effect of over 50% in size
Summary of the method: as §5

[15] = qHTS RealTime-Glo MT Cell Viability Assay in HEK293 cells - 24 hour (AID 1224886); note: nearly all actives have a fitted effect of over 50% in size; note: potency is the fitted concentration of half-maximal effect
Summary of the method: as §3

[16] = qHTS RealTime-Glo MT Cell Viability Assay in HEK293 cells - 8 hour (AID 1224887); note: nearly all actives have a fitted effect of over 50% in size; note: potency is the fitted concentration of half-maximal effect
Summary of the method: as §4

[17] = qHTS RealTime-Glo MT Cell Viability Assay in HepG2 cells - 0 hour (AID 1224889); note: nearly all actives have a fitted effect of over 50% in size
Summary of the method: as §5

[18] = A CellTox Green Cytotoxicity Assay to monitor cytotoxicity in HepG2 cells - 16 hour (AID 1224876); note: nearly all actives have a fitted effect of over 45% in size
Summary of the method: as §6

[19] = A CellTox Green Cytotoxicity Assay to monitor cytotoxicity in HEK293 cells - 16 hour (AID 1224888); note: nearly all actives have a fitted effect of over 35% in size
Summary of the method: as §2

[20] = A CellTox Green Cytotoxicity Assay to monitor cytotoxicity in HepG2 cells - 0 hour (AID 1224882); note: nearly all actives have a fitted effect of over 35% in size
Summary of the method: as §6

O=C(C(=O)c1ccccc1)c1ccccc1
Potency [1]: inactive
Potency [2]: inactive
Potency [3]: inactive
Potency [4]: inactive
max response [5]: 3.7%
Potency [6]: inactive
Potency [7]: inactive
Potency [8]: inactive
Potency [9]: inactive
Potency [10]: inactive
Potency [11]: inactive
Potency [12]: inactive
Potency [13]: inactive
Potency [14]: inactive
Potency [15]: inactive
Potency [16]: inactive
Potency [17]: inactive

Cc1nccn1-c1ccc(Sc2cccc(C3(C(N)=O)CCOCC3)c2)cc1
Potency [1]: inactive
Potency [2]: inactive
Potency [3]: 1.38 µM (active)
Potency [4]: inactive
Potency [5]: 1.23 µM (active)
Potency [6]: inactive
Potency [18]: inactive
Potency [8]: inactive
Potency [10]: inactive
Potency [11]: inactive
Potency [13]: inactive
Potency [15]: 1.38 µM (active)
Potency [19]: inactive
Potency [17]: inactive

COc1cc2[nH]c(=O)[nH]c(=O)c2cc1OC
Potency [1]: inactive
Potency [2]: inactive
Potency [3]: inactive
Potency [4]: inactive
max response [5]: 1.95%
Potency [6]: inactive
Potency [18]: inactive
Potency [7]: inactive
Potency [8]: inactive
Potency [10]: inactive
Potency [11]: inactive
Potency [20]: inactive
Potency [12]: inactive
Potency [13]: inactive
Potency [14]: inactive
Potency [15]: inactive
Potency [17]: inactive

Nc1ccc(S(=O)(=O)O)cc1
Potency [1]: inactive
Potency [2]: inactive
Potency [3]: inactive
Potency [4]: inactive
max response [5]: 0.165%
Potency [6]: inactive
Potency [7]: inactive
Potency [8]: inactive
Potency [9]: inactive
Potency [10]: inactive
Potency [11]: inactive
Potency [20]: inactive
Potency [12]: inactive
Potency [13]: inactive
Potency [14]: inactive
Potency [15]: inactive
Potency [16]: inactive
Potency [19]: inactive
Potency [17]: inactive

O=C(O)c1cccnc1C(=O)O
Potency [1]: inactive
Potency [2]: inactive
Potency [3]: inactive
Potency [4]: inactive
max response [5]: -1.78%
Potency [6]: inactive
Potency [18]: inactive
Potency [7]: inactive
Potency [8]: inactive
Potency [10]: inactive
Potency [11]: inactive
Potency [20]: inactive
Potency [12]: inactive
Potency [13]: inactive
Potency [14]: inactive
Potency [16]: inactive
Potency [19]: inactive

CCCc1c(OCCCOc2ccc(OCC(=O)O)cc2)ccc(C(C)=O)c1O
Potency [1]: inactive
Potency [2]: inactive
Potency [3]: inactive
Potency [4]: inactive
max response [5]: -7.6%
Potency [6]: inactive
Potency [18]: inactive
Potency [7]: inactive
Potency [8]: inactive
Potency [10]: inactive
Potency [11]: inactive
Potency [20]: inactive
Potency [12]: inactive
Potency [14]: inactive
Potency [15]: inactive
Potency [16]: inactive
Potency [19]: inactive

CCC(C)(C)C1CCC(O)CC1 (stereo not drawn)
Potency [1]: inactive
Potency [2]: inactive
Potency [3]: inactive
Potency [4]: inactive
max response [5]: 3.32%
Potency [6]: inactive
Potency [7]: inactive
Potency [10]: inactive
Potency [11]: inactive
Potency [20]: inactive
Potency [13]: inactive
Potency [14]: inactive
Potency [15]: inactive
Potency [19]: inactive

CCCCCCCCSCCO
Potency [1]: inactive
Potency [2]: inactive
Potency [3]: inactive
Potency [4]: inactive
max response [5]: 0.336%
Potency [6]: inactive
Potency [7]: inactive
Potency [8]: 43.6 µM (active)
Potency [9]: 43.6 µM (active)
Potency [10]: inactive
Potency [11]: inactive
Potency [20]: inactive
Potency [12]: 43.6 µM (active)
Potency [13]: inactive
Potency [14]: inactive
Potency [15]: inactive
Potency [19]: inactive
Potency [17]: inactive

CCNC(=O)N1CCN(CCCC(c2ccc(F)cc2)c2ccc(F)cc2)CC1
Potency [1]: inactive
Potency [2]: inactive
Potency [3]: 16.9 µM (active)
Potency [4]: inactive
Potency [5]: 16.9 µM (active)
Potency [6]: inactive
Potency [18]: inactive
Potency [7]: inactive
Potency [10]: inactive
Potency [11]: inactive
Potency [20]: inactive
Potency [12]: 21.3 µM (active)
Potency [13]: inactive
Potency [14]: inactive
Potency [15]: 16.9 µM (active)
Potency [16]: 16.9 µM (active)
Potency [19]: inactive
Potency [17]: inactive

CCCCCCCC/C=C\CCCCCCCC(=O)OC(CO)CO
Potency [1]: inactive
Potency [2]: inactive
Potency [3]: inactive
Potency [4]: inactive
max response [5]: 0.119%
Potency [6]: inactive
Potency [7]: inactive
Potency [8]: inactive
Potency [9]: inactive
Potency [11]: inactive
Potency [20]: inactive
Potency [12]: inactive
Potency [14]: inactive
Potency [15]: inactive
Potency [19]: inactive
Potency [17]: inactive

CCCCC(CC)COC(=O)COc1ccc(Cl)cc1C (stereo not drawn)
Potency [1]: inactive
Potency [2]: inactive
Potency [3]: inactive
Potency [4]: inactive
max response [5]: 14.7%
Potency [6]: inactive
Potency [7]: inactive
Potency [8]: inactive
Potency [9]: inactive
Potency [10]: inactive
Potency [11]: inactive
Potency [12]: inactive
Potency [14]: inactive
Potency [15]: inactive
Potency [16]: inactive
Potency [17]: inactive

CCC(C(=O)OCCN(CC)CC)c1ccccc1 (stereo not drawn)
Potency [1]: inactive
Potency [2]: inactive
Potency [3]: inactive
Potency [4]: inactive
max response [5]: 8.92%
Potency [6]: inactive
Potency [7]: inactive
Potency [8]: inactive
Potency [9]: inactive
Potency [10]: inactive
Potency [11]: inactive
Potency [20]: inactive
Potency [12]: inactive
Potency [13]: inactive
Potency [14]: inactive
Potency [15]: inactive
Potency [17]: inactive

CCCCCCCCCCOS(=O)(=O)O
Potency [1]: inactive
Potency [2]: inactive
Potency [3]: inactive
Potency [4]: inactive
max response [5]: -3.11%
Potency [6]: inactive
Potency [7]: inactive
Potency [8]: inactive
Potency [9]: inactive
Potency [10]: inactive
Potency [11]: inactive
Potency [20]: inactive
Potency [12]: inactive
Potency [13]: inactive
Potency [14]: inactive
Potency [15]: inactive
Potency [16]: inactive
Potency [17]: inactive

CCN(Cc1cccc(S(=O)(=O)O)c1)c1ccc(C(=C2C=CC(=[N+](CC)Cc3cccc(S(=O)(=O)[O-])c3)C=C2)c2ccccc2)cc1
Potency [1]: inactive
Potency [2]: inactive
Potency [3]: inactive
Potency [4]: inactive
max response [5]: 3.22%
Potency [6]: inactive
Potency [18]: inactive
Potency [7]: inactive
Potency [8]: inactive
Potency [11]: inactive
Potency [20]: inactive
Potency [12]: inactive
Potency [13]: inactive
Potency [14]: inactive
Potency [16]: inactive
